# Laboratory results reported in PubChem BioAssay AID1445 (SRMLSC, 2008).
# In all, about 220,000 compounds went through this assay and about 910 (0.41%) were called active. The list comes from a sample in which actives are over-represented; it also holds similar structures and randomly drawn compounds. Results with a measured potency or affinity are listed apart. A number with no mark means an inactive call.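 How the source made its calls: active means primary inhibition above the hit cutoff, then over 50% inhibition at one or more dose response concentrations (cut at about 23% in these data, passing the limit was not always enough); inconclusive means conflicting primary data, or primary hits not chosen for dose response; inactive means low primary inhibition, or under 50% at every dose.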
# Target: Aminopeptidase N (Plasmodium falciparum (isolate 3D7)) (UniProt O96935)
# Test: P. falciparum M1AAP inhibitors, biochemical, fluorogenic H-Leu-NHMec substrate, 1536-well (AID 1445);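 further: plate controls were DMSO full reaction for no effect and no enzyme background for full effect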
# Conditions: recombinant M1AAP, H-Leu-NHMec fluorogenic kinetic assay; at 30 µM, active compounds read high unless noted
# Chain of Aminopeptidase N (Plasmodium falciparum (isolate 3D7)) (O96935 whole entry, looked up): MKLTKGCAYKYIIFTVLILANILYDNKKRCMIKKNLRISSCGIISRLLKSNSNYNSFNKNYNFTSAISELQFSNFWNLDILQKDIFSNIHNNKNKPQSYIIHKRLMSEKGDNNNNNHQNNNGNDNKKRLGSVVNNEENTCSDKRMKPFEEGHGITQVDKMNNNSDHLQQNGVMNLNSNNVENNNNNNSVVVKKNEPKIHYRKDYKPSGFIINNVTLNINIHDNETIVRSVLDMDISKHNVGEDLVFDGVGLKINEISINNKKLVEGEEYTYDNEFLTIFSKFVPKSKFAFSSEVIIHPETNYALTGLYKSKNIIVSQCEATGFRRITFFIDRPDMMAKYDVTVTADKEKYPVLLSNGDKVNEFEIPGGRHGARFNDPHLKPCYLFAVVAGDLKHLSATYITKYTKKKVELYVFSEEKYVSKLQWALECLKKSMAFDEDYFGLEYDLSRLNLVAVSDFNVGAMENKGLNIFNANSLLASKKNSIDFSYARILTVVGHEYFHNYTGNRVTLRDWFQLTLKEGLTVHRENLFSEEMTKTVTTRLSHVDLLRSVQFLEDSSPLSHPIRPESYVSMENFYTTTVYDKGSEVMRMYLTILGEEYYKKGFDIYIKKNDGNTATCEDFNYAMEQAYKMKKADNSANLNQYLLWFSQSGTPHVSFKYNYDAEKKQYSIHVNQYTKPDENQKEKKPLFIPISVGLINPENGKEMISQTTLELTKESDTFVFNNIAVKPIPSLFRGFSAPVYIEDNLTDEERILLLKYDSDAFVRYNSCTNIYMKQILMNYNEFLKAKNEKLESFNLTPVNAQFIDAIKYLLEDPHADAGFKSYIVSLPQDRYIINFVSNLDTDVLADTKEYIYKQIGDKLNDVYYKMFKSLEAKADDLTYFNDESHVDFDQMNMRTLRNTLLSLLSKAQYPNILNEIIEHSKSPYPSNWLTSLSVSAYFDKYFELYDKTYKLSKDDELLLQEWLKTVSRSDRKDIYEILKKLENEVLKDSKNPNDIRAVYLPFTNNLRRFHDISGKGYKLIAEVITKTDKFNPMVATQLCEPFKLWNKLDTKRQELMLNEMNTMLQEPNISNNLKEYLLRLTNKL
row,Structure (SMILES),inhibition
1,Cc1ccc(C)c(N(C)C(=O)c2cc3c(=O)[nH]c4ccc(C)cc4c3s2)c1,-2.28%
2,COc1ccc(NC(=O)CSc2nnc(-c3ccccc3C)n2C)cc1,27.4% (active)
3,Cc1oc2c(CN3CCCC3)c(O)ccc2c(=O)c1-c1ccc(Br)cc1,17.5%
4,CCOc1ccc2nc(NC(=O)CSc3ccc(Cl)cc3)sc2c1,2.68%
5,O=C(CNC(=O)c1ccccc1Br)N/N=C/c1ccc(O)cc1,-0.27%
6,O=C(N/N=C/c1cc(Br)ccc1O)Nc1ccccc1,2.93%
7,CCCOc1nc2c(c(=O)n(C)c(=O)n2C)n1C,2.15%
8,COC(=O)C(=C/C(C)=C/c1cccs1)C(=O)OC,13.8%
9,Cc1ccc2nc(-c3ccc(N)cc3)sc2c1,3.99%
10,Oc1[nH]c2ccccc2c1/C=N/N1CCCCC1,-0.99%
11,Clc1ccc(/C=N\Nc2ccccc2)cc1,4.31%
12,O=C(NC1CCCC1)C(c1ccccc1F)N(C(=O)c1ccco1)C1CCCC1 (stereo not given),25% (active)
13,O=C(OCn1nnc2ccccc2c1=O)c1cc(-c2ccccc2Cl)nc2ccccc12,12.3%
14,CCOc1ccc(N2CC(C(=O)Nc3ccc(S(=O)(=O)Nc4ncccn4)cc3)CC2=O)cc1 (stereo not given),20.6%
15,CC1CCc2c(sc3nc(CSc4n[nH]c(N)n4)[nH]c(=O)c23)C1 (stereo not given),-10.6%
16,CCn1c2ccccc2c2nnc(SCC(=O)Nc3cc(C)on3)nc21,1.82%
17,O=c1oc2c(CN3CCOCC3)c(O)ccc2c2ccccc12,3.91%
18,NC(=S)N=Nc1c(O)[nH]c2ccccc12,23.1%
19,CC(C)(C)NC(=O)Cn1nnc(-c2ccc(S(C)(=O)=O)cc2)n1,9.97%
20,O=c1[nH]c2cc3c(cc2cc1CN(Cc1cccnc1)Cc1nnnn1Cc1ccco1)OCCO3,26.5% (active)

row,Structure (SMILES),inhibition
1,Cn1cc(-c2nnnn2-c2ccc(Cl)cc2)c(=O)c2ccccc21,-1.66%
2,COc1ccc(C(=O)/C(=C/c2cccs2)c2nc3ccccc3o2)cc1,15.5%
3,Oc1ccccc1CNc1cnc2ccccc2c1,9.27%
4,O=C(NCCCc1ccccc1)c1cc([N+](=O)[O-])ccc1Cl,3.08%
5,Cn1c(=O)c2c(nc(SCCN3CCOCC3)n2Cc2ccccc2)n(C)c1=O,7.6%
6,CCCn1c(SC2C(=O)CC(C)(C)CC2=O)nc2c1c(=O)n(C)c(=O)n2C,-3.71%
7,Cc1ccc(CSC2=Nc3ccccc3C3=NC(CCC(=O)NCc4ccco4)C(=O)N23)cc1 (stereo not given),14.5%
8,Cn1c(CNC(=O)c2ccccc2)nnc1SCC(=O)Nc1nccs1,0.84%
9,COc1ccc(OC)c(S(=O)(=O)N2CCC(C(=O)NCc3ccccc3OC)CC2)c1,3.04%
10,CC(=O)NN1C(=O)/C(=C\c2ccccc2)SC1=S,12.8%
11,COc1ccc(-n2c(COc3cccc4cccnc34)nnc2SCC(=O)O)cc1,-1.59%
12,COc1ccc(/C(N)=N/OC(=O)c2ccc3c(c2)OCO3)cc1OC,1.74%
13,CCOP(=O)(OCC)c1nc(-c2cccc3ccccc23)oc1NCc1ccc(OC)cc1,16.1%
14,CN1CCc2c(sc3c2C(=O)NC(c2cccs2)N3)C1 (stereo not given),11.5%
15,O=C(Nc1ccc(OCC(F)(F)C(F)F)cc1)c1ccncc1,3.56%
16,OCCC1CN(Cc2c(F)cccc2Cl)CCN1C1CCCC1 (stereo not given),-1.58%
17,O=C(Nc1ccc(N2CCN(C(=O)c3ccc(Cl)cc3)CC2)cc1)c1cccnc1,3.47%
18,COc1ccc(C2=NN(C(=O)CCC(=O)O)C(c3cccs3)C2)cc1 (stereo not given),6.04%
19,CCOC(=O)COc1ccc2ccccc2c1/C=C/[N+](=O)[O-],4.98%
20,Cc1ccc(/C=[N+](/C)[O-])cc1,5.58%

row,Structure (SMILES),inhibition
1,Cc1cccc(/C=N/NC(=O)c2cc(-c3cccnc3)nc3ccccc23)c1,5.37%
2,O=C(O)c1ccc(NS(=O)(=O)c2cc(Cl)ccc2Cl)cc1,5.33%
3,COc1cc(S(=O)(=O)NCc2cccnc2)c(OC)cc1Br,-4.04%
4,Cc1cccc2cc(CN(Cc3cccs3)S(=O)(=O)c3ccc4c(c3)OCCO4)c(=O)[nH]c12,4.88%
5,CCn1c(COc2cccc(OC)c2)nnc1SCC(=O)Nc1cccc(OC)c1,-3.8%
6,CNc1oc(-c2ccc(C)cc2)nc1P(=O)(c1ccccc1)c1ccccc1,-2.06%
7,Cc1c(NC(=O)CSc2nncc3ccccc23)c(=O)n(-c2ccccc2)n1C,3.35%
8,CCc1c(C)c2ccc(OCC(=O)N(C)C)c(C)c2oc1=O,0.38%
9,O=C(OCc1cc([N+](=O)[O-])cc2c1OCOC2)c1ccc2ccccc2n1,-2.61%
10,CC(C)CCNC(=O)CN(Cc1ccc2c(c1)OCO2)C(=O)Cn1nnc(-c2cccs2)n1,24.4% (active)
11,Nc1nonc1C(=O)N/N=C/c1ccc(Br)o1,15.9%
12,COc1ccc(-c2[nH]c(-c3ccccc3)nc2SCC(=O)NCc2ccco2)cc1OC,4.65%
13,Cc1cccc(N2CCN(C(=O)CC(NC(=O)c3ccccc3)c3ccccc3)CC2C)c1 (stereo not given),-5.51%
14,O=C(Nc1ccc(Cl)c(Cl)c1)C1CC(=O)N(c2ccc(Br)cc2)C1 (stereo not given),-1.64%
15,O=C(Cn1cnc2ccccc21)N/N=C/c1ccccc1[N+](=O)[O-],-4.86%
16,C1CCN(c2nc3nonc3nc2NCC2CCOCC2)CC1,7.54%
17,COc1ccc(NC(=O)c2ccccc2NS(=O)(=O)c2ccc(C)cc2)c([N+](=O)[O-])c1,11.4%
18,COC(=O)/C=C/c1ccsc1NC(C)=O,7.35%
19,COc1nc(Nc2ccc([N+](=O)[O-])cc2)nc(NC2CCCCC2)n1,8.38%
20,O=C(/C(=C/O)N=Nc1ccc(Cl)cc1)c1ccncc1,0.62%
